Experimental data from ChEMBL document CHEMBL1961873, “Compounds: GSK PKIS; Assays: Nanosyn kinase panel” (2012).

How the values were obtained:
[1] = molecular target: Sphingosine kinase 1 (Homo sapiens) (UniProt Q9NYA1); conditions: at 1 µM;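 note: mean SPHK1 inhibition value reported from the GSK PKIS kinase panel screen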
[2] = molecular target: T1, Sphingosine kinase 2 (Homo sapiens) (UniProt Q9NRA0); conditions: at 0.1 µM
T1 sequence (whole entry): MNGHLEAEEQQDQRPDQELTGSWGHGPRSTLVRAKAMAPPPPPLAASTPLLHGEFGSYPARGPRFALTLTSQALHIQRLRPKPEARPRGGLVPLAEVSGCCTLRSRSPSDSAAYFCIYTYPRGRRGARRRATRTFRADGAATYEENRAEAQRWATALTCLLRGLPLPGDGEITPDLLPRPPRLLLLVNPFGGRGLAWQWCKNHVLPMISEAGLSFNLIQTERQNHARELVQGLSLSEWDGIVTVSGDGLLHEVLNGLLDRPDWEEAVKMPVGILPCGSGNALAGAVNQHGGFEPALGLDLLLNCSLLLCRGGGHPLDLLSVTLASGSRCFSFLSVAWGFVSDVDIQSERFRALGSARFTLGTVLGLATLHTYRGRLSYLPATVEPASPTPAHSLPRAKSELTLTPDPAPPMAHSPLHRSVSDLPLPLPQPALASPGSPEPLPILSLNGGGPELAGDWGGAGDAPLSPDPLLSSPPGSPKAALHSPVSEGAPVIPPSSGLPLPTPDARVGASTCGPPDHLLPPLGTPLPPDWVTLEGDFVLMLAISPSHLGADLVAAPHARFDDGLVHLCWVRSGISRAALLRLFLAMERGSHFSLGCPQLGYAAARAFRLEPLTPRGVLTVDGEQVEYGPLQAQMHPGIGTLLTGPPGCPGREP

[3] = molecular target: T1, Sphingosine kinase 2 (Homo sapiens); conditions: at 1 µM
[4] = molecular target: Casein kinase II subunit alpha (Homo sapiens) (UniProt P68400); conditions: at 0.1 µM
[5] = molecular target: Casein kinase II subunit alpha (Homo sapiens) (UniProt P68400); conditions: at 1 µM
[6] = molecular target: T2, Inhibitor of nuclear factor kappa-B kinase subunit alpha (Homo sapiens) (UniProt O15111); conditions: at 0.1 µM
T2 sequence (whole entry): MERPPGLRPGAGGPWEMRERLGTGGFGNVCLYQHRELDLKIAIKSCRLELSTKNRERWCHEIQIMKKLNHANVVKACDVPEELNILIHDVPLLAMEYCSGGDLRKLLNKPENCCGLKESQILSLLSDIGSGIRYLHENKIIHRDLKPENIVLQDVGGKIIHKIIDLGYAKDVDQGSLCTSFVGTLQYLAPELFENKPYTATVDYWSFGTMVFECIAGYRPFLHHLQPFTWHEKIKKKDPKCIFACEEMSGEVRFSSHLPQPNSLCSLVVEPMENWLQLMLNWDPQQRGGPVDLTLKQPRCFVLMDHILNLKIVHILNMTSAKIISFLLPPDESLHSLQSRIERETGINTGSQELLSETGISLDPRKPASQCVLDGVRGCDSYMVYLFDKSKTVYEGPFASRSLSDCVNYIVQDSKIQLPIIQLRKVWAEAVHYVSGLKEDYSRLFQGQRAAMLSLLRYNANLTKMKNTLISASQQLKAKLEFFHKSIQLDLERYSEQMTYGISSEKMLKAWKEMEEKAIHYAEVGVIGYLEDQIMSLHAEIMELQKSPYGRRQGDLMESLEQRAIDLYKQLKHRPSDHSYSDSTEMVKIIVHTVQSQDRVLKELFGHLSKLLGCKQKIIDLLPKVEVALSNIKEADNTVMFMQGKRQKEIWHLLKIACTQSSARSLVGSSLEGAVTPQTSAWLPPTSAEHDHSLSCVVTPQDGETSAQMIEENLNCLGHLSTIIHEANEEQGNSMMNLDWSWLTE

[7] = molecular target: T2, Inhibitor of nuclear factor kappa-B kinase subunit alpha (Homo sapiens); conditions: at 1 µM
[8] = molecular target: T3, Inhibitor of nuclear factor kappa-B kinase subunit beta (Homo sapiens) (UniProt O14920); conditions: at 0.1 µM
T3 sequence (whole entry): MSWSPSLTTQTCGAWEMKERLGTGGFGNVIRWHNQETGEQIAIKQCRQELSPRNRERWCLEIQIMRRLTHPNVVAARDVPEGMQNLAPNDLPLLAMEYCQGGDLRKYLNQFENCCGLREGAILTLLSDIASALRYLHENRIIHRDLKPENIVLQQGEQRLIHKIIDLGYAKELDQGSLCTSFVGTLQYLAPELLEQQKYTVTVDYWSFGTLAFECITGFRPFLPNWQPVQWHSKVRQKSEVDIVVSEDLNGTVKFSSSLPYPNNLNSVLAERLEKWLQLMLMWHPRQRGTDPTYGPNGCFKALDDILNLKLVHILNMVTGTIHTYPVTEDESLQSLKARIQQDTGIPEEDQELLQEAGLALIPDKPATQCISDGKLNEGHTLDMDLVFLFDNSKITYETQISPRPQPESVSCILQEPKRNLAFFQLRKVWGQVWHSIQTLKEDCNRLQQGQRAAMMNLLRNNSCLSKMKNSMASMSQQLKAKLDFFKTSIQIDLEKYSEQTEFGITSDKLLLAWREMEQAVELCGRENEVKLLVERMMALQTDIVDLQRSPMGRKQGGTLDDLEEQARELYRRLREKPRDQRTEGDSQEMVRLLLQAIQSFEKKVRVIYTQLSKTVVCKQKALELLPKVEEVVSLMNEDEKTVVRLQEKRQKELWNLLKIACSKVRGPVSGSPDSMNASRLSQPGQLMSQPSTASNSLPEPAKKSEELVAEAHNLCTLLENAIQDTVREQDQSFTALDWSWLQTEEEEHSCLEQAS

[9] = molecular target: T3, Inhibitor of nuclear factor kappa-B kinase subunit beta (Homo sapiens); conditions: at 1 µM
[10] = molecular target: T4, Inhibitor of nuclear factor kappa-B kinase subunit epsilon (Homo sapiens) (UniProt Q14164); conditions: at 0.1 µM
T4 sequence (whole entry): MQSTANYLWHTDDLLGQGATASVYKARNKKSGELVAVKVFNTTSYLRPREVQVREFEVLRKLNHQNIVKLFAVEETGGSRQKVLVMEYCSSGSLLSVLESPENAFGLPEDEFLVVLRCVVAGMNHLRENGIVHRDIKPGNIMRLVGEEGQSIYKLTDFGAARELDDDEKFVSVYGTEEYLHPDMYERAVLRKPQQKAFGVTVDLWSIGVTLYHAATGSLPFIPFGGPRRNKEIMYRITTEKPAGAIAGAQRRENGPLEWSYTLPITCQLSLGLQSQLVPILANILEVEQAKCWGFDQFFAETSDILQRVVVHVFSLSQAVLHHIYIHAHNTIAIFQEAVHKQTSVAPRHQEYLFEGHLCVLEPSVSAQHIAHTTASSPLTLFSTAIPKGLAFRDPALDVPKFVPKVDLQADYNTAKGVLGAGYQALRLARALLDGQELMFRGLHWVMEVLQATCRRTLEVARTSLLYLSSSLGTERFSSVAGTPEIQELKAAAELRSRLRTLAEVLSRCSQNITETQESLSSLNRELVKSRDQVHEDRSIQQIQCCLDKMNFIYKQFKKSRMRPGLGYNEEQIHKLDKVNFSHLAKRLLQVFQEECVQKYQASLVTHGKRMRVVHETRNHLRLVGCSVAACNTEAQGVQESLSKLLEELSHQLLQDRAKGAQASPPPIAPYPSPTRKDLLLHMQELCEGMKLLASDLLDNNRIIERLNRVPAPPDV

[11] = molecular target: T4, Inhibitor of nuclear factor kappa-B kinase subunit epsilon (Homo sapiens); conditions: at 1 µM
[12] = molecular target: T5, Serine/threonine-protein kinase Nek1 (Homo sapiens) (UniProt Q96PY6); conditions: at 0.1 µM
T5 sequence (whole entry): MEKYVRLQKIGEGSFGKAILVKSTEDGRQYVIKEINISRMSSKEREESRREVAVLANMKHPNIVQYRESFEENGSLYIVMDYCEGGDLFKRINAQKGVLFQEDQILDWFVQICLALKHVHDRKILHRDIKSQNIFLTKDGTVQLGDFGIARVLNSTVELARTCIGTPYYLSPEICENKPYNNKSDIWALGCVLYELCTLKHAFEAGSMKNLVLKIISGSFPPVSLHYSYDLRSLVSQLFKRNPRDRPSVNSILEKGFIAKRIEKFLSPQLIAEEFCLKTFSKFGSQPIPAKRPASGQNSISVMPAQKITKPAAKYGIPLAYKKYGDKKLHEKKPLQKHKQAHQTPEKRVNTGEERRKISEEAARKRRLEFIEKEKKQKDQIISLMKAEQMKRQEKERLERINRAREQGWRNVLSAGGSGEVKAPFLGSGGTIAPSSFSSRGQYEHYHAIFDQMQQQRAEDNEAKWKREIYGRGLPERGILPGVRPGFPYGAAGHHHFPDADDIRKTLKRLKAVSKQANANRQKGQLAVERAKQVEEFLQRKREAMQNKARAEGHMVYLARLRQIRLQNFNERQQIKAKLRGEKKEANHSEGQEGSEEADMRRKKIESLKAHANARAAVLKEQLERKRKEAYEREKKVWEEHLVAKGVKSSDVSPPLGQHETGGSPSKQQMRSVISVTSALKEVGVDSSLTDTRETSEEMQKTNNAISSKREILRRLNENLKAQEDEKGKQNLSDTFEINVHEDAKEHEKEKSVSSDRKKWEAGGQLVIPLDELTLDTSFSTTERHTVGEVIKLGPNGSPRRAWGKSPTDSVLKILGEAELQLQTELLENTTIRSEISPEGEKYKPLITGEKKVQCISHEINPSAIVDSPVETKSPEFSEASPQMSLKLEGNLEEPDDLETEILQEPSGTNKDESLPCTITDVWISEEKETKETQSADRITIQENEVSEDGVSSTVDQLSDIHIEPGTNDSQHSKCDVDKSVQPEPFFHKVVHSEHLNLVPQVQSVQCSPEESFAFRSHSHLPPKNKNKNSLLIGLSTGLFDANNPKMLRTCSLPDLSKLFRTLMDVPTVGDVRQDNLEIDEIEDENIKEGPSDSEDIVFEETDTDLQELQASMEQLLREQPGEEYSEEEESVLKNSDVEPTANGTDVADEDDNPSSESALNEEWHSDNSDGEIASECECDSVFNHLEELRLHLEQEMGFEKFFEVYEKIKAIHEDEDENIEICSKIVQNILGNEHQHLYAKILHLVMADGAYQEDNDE

[13] = molecular target: T5, Serine/threonine-protein kinase Nek1 (Homo sapiens); conditions: at 1 µM
[14] = molecular target: T6, Serine/threonine-protein kinase Nek2 (Homo sapiens) (UniProt P51955); conditions: at 0.1 µM
T6 sequence (whole entry): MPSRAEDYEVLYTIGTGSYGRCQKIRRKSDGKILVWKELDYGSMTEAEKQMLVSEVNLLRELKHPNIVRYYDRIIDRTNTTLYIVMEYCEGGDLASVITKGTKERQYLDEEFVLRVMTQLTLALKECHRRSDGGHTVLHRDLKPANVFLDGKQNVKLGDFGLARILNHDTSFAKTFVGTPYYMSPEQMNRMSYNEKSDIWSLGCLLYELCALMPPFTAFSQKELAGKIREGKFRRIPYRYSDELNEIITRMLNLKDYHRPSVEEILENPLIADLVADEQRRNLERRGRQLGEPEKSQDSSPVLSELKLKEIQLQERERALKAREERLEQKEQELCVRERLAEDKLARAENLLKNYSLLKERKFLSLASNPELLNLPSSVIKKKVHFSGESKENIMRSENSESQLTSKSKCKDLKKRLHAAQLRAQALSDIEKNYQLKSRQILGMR

[15] = molecular target: T6, Serine/threonine-protein kinase Nek2 (Homo sapiens); conditions: at 1 µM
[16] = molecular target: Serine/threonine-protein kinase Nek6 (Homo sapiens) (UniProt Q9HC98); conditions: at 0.1 µM
[17] = molecular target: Serine/threonine-protein kinase Nek6 (Homo sapiens) (UniProt Q9HC98); conditions: at 1 µM
[18] = molecular target: Serine/threonine-protein kinase Nek7 (Homo sapiens) (UniProt Q8TDX7); conditions: at 0.1 µM
[19] = molecular target: Serine/threonine-protein kinase Nek7 (Homo sapiens) (UniProt Q8TDX7); conditions: at 1 µM
[20] = molecular target: T7, Serine/threonine-protein kinase Nek9 (Homo sapiens) (UniProt Q8TD19); conditions: at 0.1 µM;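 note: reported value is the mean percent inhibition of NEK9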
T7 sequence (whole entry): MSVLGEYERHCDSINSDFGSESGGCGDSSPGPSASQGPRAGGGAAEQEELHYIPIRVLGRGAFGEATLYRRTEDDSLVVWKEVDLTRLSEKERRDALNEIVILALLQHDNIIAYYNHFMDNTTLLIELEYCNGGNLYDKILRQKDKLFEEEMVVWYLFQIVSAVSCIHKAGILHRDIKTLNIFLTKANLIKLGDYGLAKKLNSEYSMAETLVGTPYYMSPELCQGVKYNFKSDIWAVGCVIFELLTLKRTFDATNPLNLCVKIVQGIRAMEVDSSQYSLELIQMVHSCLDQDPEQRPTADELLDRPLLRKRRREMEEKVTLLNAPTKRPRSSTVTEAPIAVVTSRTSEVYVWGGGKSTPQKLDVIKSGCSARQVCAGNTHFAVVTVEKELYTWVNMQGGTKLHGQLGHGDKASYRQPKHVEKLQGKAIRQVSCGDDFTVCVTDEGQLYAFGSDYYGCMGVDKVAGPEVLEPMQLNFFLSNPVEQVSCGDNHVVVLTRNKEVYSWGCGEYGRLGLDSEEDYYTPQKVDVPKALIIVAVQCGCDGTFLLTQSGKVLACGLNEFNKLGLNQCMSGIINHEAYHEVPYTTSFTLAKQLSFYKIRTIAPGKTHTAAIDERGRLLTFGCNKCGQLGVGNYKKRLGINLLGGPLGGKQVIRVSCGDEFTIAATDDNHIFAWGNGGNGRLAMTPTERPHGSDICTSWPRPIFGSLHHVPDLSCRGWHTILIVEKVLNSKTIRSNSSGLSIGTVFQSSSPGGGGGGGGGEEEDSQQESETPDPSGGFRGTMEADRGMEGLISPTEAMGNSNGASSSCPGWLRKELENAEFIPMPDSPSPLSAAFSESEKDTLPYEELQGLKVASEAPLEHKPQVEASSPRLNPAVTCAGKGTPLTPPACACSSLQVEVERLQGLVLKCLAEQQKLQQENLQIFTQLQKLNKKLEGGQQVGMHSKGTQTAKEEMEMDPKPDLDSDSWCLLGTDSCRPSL

Sequence of Serine/threonine-protein kinase Nek6 (Homo sapiens) (Q9HC98 whole entry): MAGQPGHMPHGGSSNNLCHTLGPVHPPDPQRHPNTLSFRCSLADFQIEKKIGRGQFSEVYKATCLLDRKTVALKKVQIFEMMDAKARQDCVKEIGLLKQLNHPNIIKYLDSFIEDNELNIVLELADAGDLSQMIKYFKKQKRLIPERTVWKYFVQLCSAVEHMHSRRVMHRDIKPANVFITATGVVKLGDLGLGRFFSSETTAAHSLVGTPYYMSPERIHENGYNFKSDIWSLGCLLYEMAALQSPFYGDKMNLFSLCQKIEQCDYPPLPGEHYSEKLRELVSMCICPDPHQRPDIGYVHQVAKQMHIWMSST
Sequence of Serine/threonine-protein kinase Nek7 (Homo sapiens) (Q8TDX7 whole entry, looked up): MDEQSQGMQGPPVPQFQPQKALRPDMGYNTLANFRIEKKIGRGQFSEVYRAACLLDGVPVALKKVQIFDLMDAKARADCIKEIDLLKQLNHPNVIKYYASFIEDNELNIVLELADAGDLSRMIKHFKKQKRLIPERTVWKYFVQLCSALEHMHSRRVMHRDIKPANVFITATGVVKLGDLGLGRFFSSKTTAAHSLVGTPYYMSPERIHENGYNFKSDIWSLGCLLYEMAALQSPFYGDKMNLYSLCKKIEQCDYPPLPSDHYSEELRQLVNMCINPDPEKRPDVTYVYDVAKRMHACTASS
Sequence of Casein kinase II subunit alpha (Homo sapiens) (P68400 whole entry, looked up): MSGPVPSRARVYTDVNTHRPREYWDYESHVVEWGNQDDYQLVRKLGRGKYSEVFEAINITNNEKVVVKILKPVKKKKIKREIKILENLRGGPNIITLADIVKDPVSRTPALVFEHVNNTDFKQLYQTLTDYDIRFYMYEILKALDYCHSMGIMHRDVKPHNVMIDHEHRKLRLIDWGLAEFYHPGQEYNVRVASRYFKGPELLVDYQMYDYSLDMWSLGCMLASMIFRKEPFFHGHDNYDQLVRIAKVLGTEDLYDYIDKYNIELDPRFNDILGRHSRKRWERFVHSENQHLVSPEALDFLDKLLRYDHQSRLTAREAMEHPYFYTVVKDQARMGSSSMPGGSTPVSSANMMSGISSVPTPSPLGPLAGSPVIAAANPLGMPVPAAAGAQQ
Sequence of Sphingosine kinase 1 (Homo sapiens) (Q9NYA1 whole entry): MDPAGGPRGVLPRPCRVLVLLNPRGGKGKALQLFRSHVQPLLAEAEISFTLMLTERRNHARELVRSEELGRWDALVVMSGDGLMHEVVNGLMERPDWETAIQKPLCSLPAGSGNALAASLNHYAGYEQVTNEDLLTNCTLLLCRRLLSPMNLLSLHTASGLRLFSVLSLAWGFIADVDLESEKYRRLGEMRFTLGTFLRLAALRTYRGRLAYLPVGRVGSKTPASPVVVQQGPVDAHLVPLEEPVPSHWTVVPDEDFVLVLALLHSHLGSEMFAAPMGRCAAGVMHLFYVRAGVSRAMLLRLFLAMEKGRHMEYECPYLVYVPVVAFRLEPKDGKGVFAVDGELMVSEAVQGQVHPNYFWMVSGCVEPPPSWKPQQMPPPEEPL

Structure (SMILES)	inhibition [1] [%]	inhibition [2] [%]	inhibition [3] [%]	inhibition [4] [%]	inhibition [5] [%]	inhibition [6] [%]	inhibition [7] [%]	inhibition [8] [%]	inhibition [9] [%]	inhibition [10] [%]	inhibition [11] [%]	inhibition [12] [%]	inhibition [13] [%]	inhibition [14] [%]	inhibition [15] [%]	inhibition [16] [%]	inhibition [17] [%]	inhibition [18] [%]	inhibition [19] [%]	inhibition [20] [%]
CN1CCN(CCCNc2nc3ccc(Oc4ccc(NC(=O)Nc5cc(C(F)(F)F)ccc5F)cc4)cc3[nH]2)CC1	-1.27	-0.2	-0.28	-2.06	-5.31	3.44	-6.02	0.21	-0.85	-0.49	-0.63	1.41	0.88	0.71	0.01	3.67	-2.03	3.61	0.94	2.54
Cc1ccc(C(=O)NC(C)C)cc1-c1ccc(C(=O)NCC2CC2)cc1	-2.98	-1.05	1.77	7.28	0.22	2.97	-1.81	-0.39	-1.83	-5.06	-4.16	-1.29	-1.39	-3.14	-3.6	-3.09	-3.72	-6.3	-4.59	3.16
